Hit rate of the full screen: of about 310,000 compounds, about 14,000 (4.5%) showed an effect of 50% or more. The effect is printed as a negative number. Shown is part of a subset that was picked to be rich in strong results.
Molecular target: human ether-à-go-go-related gene (hERG) potassium channel (human, UniProt Q12809)
Assay: primary screen, population patch clamp on CHO cells stably expressing hERG; higher = less effect of the substance
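Note: peak tail current of the secondary pulse compared with the same well before compound.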

Chain of human ether-à-go-go-related gene (hERG) potassium channel (Q12809 whole entry, looked up): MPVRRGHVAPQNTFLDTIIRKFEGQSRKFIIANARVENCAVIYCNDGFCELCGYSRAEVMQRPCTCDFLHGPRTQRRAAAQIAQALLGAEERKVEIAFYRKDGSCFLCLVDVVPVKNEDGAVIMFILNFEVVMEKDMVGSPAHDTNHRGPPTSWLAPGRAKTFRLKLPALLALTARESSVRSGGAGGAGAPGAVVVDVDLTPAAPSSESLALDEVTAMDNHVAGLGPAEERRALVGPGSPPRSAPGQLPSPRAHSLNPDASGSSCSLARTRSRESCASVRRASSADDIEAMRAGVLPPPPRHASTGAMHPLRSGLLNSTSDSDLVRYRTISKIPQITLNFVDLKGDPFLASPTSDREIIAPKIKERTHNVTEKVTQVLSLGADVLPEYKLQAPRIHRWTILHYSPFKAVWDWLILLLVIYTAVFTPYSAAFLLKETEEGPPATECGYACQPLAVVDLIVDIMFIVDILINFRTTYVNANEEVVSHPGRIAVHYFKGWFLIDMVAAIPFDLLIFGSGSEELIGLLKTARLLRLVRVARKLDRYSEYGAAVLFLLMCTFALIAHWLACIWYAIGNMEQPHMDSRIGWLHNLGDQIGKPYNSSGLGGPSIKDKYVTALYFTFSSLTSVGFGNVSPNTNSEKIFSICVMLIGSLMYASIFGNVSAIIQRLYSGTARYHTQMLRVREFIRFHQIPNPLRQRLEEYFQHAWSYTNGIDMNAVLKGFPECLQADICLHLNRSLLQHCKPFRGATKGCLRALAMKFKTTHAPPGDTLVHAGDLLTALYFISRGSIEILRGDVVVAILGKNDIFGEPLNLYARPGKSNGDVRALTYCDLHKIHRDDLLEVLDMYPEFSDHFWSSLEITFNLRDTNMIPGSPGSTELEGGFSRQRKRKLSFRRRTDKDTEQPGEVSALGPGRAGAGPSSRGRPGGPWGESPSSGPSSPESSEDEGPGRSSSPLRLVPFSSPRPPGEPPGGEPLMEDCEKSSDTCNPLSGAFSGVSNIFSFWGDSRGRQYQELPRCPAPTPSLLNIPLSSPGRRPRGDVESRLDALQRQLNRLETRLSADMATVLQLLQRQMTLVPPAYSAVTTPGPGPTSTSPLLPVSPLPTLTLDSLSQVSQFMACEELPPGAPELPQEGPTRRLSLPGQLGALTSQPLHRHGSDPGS

Compound	hERG current change (%, negative = inhibition) at 10uM
COc1cccc(NC(=O)c2ccc(-c3ccc([N+](=O)[O-])cc3)o2)c1	-36.2%
CCOC(=O)C1(CCOc2ccccc2)CCN(Cc2ccc(O)c(Cl)c2)CC1	-53%
Cc1cc(C(=O)CSc2nc(N)cc(N)n2)c(C)n1-c1cccc(F)c1	-14.2%
C=CC(=O)N1c2ccccc2Sc2ccc(NC(=O)OCC)cc21	0.408%
O=C(CCC(=O)N1CCN(c2ccc(F)cc2)CC1)c1ccc(Cl)cc1	-55.8%
Cc1ccc(S(=O)(=O)N(C)CC(=O)OCC(=O)NCCN2C(=O)CSC2=O)cc1	-9.67%
CCCCCCCCNC(=O)CCNC(=O)c1ccc(C(C)(C)C)cc1	8%
CC(OC(=O)Cn1cnc2c1c(=O)n(C)c(=O)n2C)C(=O)NCc1ccccc1 (centres unmarked)	3.36%
O=C(c1ccccc1)c1cn[nH]c1-c1ccccc1O	5.65%
Cc1ccc(-c2noc(C3CCCN(C(=O)c4cccc([N+](=O)[O-])c4)C3)n2)o1 (centres unmarked)	-65%
O=[N+]([O-])c1ccc(N2CCN(CCO)CC2)cc1Sc1nc2ccccc2[nH]1	-12.4%
CC(C)Cn1c(-c2ccco2)nc2c(c(=O)c3ccccc3n2C)c1=O	-59.3%
CC1(c2nnc(-c3ccc(Cl)cc3)o2)CC(c2cccc(Cl)c2)=NO1 (centres unmarked)	13.7%
CC1=C(C)CC(C(=O)NNC(=O)c2cccc(Cl)c2)C(C(=O)O)C1 (centres unmarked)	12.3%
O=C(NC1CCCC1)C(c1ccc(Cl)cc1)N1CCN(C2CCCCC2)CC1 (centres unmarked)	-59.3%
COc1ccc(NC(C)=O)cc1NC(=O)CN1CCN(C2c3ccccc3-c3ccccc32)CC1	3.55%
CCc1ccccc1NC(=O)CN1CCN(CC(=O)Nc2cc(C)ccc2OC)CC1	-28.4%
CCCCn1c(SCC(=O)NCc2ccco2)nc2cc(S(N)(=O)=O)ccc21	-7.32%
Clc1ccc(SCCCCn2ccnc2)cc1	-53%
Oc1c(Br)cc(Br)cc1C=Nc1ccc2c(c1)OCCO2	14.9%
Fc1ccccc1-c1nc(NCc2ccco2)c2ccccc2n1	-2.1%
CCOc1ccc(N2Cc3ccccc3C2)cc1	-2.48%

Compound	hERG current change (%, negative = inhibition) at 10uM
O=C(NNC(=S)Nc1ccc(Cl)c(Cl)c1)c1cccc([N+](=O)[O-])c1	36%
CC(C)OCC(O)CN1CCC(Cc2ccccc2)CC1.Cl (centres unmarked)	-56.9%
S=C(NCCc1ccccc1)N1CCN(C23CC4CC(CC(C4)C2)C3)CC1	-75.2%
CCCC(=O)Nc1nnc(-c2ccccc2)o1	7.03%
O=c1c2ccccc2nnn1CSc1nnc(-c2cccs2)n1Cc1ccccc1	-62.6%
CC1CN(C)C(C)C/C1=N/Oc1ccccc1[N+](=O)[O-].Cl (centres unmarked)	-26.5%
Cc1ccc2c(CC(=O)NC3CCS(=O)(=O)C3)coc2c1C (centres unmarked)	1.78%
O=C(Cc1c(F)cccc1Cl)Nc1ccccc1C(=O)N1CCOCC1	3.32%
O=[N+]([O-])c1ccc(CN2CCCCCC2)cc1	-32.8%
COC(=O)C1C(=O)CC(C)(O)C(C(=O)OC)C1/C=C/c1ccccc1 (centres unmarked)	-15.6%
COc1ccc(C)cc1S(=O)(=O)NCC(c1ccc2c(c1)OCO2)N1CCOCC1 (centres unmarked)	-13.6%
Cc1cc(C)cc(NC(=O)CSc2nnc(-c3ccncc3)o2)c1	-22.8%
O=C(NNC(=O)c1cccs1)c1ccc(Br)o1	15.8%
CCOC(=O)C1(CCOc2ccccc2)CCN(Cc2cnc(SC)nc2)CC1	-72.2%
CCCC(=O)NC(=S)Nc1sc2c(c1C(N)=O)CCC2	11.7%
Cn1ncc(C#N)c1/N=C/N(Cc1ccccc1)Cc1ccccc1	-9.12%
CCC(C)N1C(=O)c2ccccc2C1C(=O)NC1CCCCCC1 (centres unmarked)	4.45%
Cc1ncc(CN2CCC(CO)(CCOc3ccccc3)CC2)s1	-70.1%
CC1(C)CC(=O)C(C=NCCN2CCN(C(=S)Nc3ccc(F)cc3)CC2)=C(O)C1	-27.8%
COc1ccc(OCC2CNC(=O)O2)cc1 (centres unmarked)	-26.2%
CC(Oc1ccc(Br)cc1)C(=O)NC1CCCCCC1 (centres unmarked)	-12.4%
C=CCN1C(=O)c2ccc(C(=O)N3CCN(S(=O)(=O)c4cccc(Cl)c4)CC3)cc2C1=O	-14.8%

Compound	hERG current change (%, negative = inhibition) at 10uM
COc1ccc(CCNC(=O)c2cnc3ccccn3c2=O)cc1	-22.3%
Cc1ccc(NC(=O)c2ccc3c(c2)OCO3)cc1Cl	-2.98%
N#Cc1cccnc1N1CCN(C(=O)c2ccc3c(c2)S(=O)(=O)c2ccccc2C3=O)CC1	-22.7%
CC(C)(CNC(=O)c1ccc(-c2cccc(C(F)(F)F)c2)o1)N1CCOCC1	-76.3%
CCN(CC)CCn1c(NS(=O)(=O)c2ccc(Cl)cc2)nc2ccccc21.Cl	-69.8%
CCn1c(COc2ccc(=O)n(-c3ccccc3)n2)nnc1SCc1ccccc1C	-65.4%
CC(C)CNC(C(=O)Nc1ccc([N+](=O)[O-])cc1Br)c1ccccc1.O=C(O)C(=O)O (centres unmarked)	-9.16%
COc1ccc(O)c(/C=N/NC(=O)c2ccc(OCc3cccc(Br)c3)cc2)c1	9.95%
CCN(CC)C(=O)C1CCCN(Cc2cccc(F)c2)C1 (centres unmarked)	7.43%
COC(=O)CC1(CC(=O)OC)C(=O)N(c2ccccc2)C(=O)N(c2ccccc2)C1=O	11.7%
COC(=O)CCC(=O)N1CCCC(C(=O)c2ccc(Cl)cc2C)C1 (centres unmarked)	-5.75%
CCO[C@H]1OC(C(=O)Nc2ccccc2)=C[C@@H](c2coc3ccccc3c2=O)[C@@H]1CCCO	-28.5%
CCOc1ccc(NC(=O)NCc2ccc3c(c2)OCO3)cc1	9.08%
COc1ccc(S(=O)(=O)N2CCN(CC(=O)Nc3cc(OC)cc(OC)c3)CC2)cc1	-0.404%
CC(C)N(Cc1cnn(C)c1)Cc1nc(-c2ccc(Cl)cc2)no1	3.63%
CN(C)C(CNC(=O)c1ccccc1C(F)(F)F)c1ccco1 (centres unmarked)	7.83%
CCCCP(=O)(CCCC)Cc1ccccc1	15.3%
CCN(C(=O)CSc1nc2ccc([N+](=O)[O-])cc2s1)C1CCS(=O)(=O)C1 (centres unmarked)	-61.8%
CCOC(=O)c1c(NC(=O)C2=C(C)NC(=S)NC2c2ccc(CC)cc2)sc(C)c1C (centres unmarked)	7.47%
CCCCn1c(=O)[nH]c(=O)c2c1nc(CN(C)Cc1cccc(OC)c1OC)n2CCC.O=C(O)C(=O)O	18.5%
O=C(Cc1c(F)cccc1Cl)Nc1cc(S(=O)(=O)N2CCCCC2)ccc1N1CCOCC1	-52.2%
Cc1ccccc1-n1nnnc1SCc1cc(=O)n2ccsc2n1	-25.6%

Compound	hERG current change (%, negative = inhibition) at 10uM
CCN(CC)S(=O)(=O)c1cccc(-c2nnc(SC(C)C#N)n2Cc2ccccc2)c1 (centres unmarked)	-7.34%
Cc1ccc(-n2cc(CNCCCn3ccnc3C)c(-c3ccc(F)cc3)n2)cc1	-71.7%
CCOC(=O)C1CCN(c2cc3c(cc2NC(=O)c2ccccc2Cl)n(C)c(=O)n3C)CC1	-48.8%
CS(=O)(=O)N1CCN(C(=O)c2cc(-c3ccncc3)nc3ccc(Cl)cc23)CC1	-12.8%
COCCCNC(=O)c1cc(Sc2ccc(F)cc2)nc2ccccc12	-26.9%
COC(=O)c1nn(-c2ccc(F)cc2)ccc1=O	8.12%
CC(C)SCC(=O)Nc1ncc2c(n1)-c1ccccc1CC2	7.72%
COc1ccc(C(=O)N2CCC(C(=O)N3CCN(Cc4ccccc4)CC3)CC2)cc1	-9.58%
Cc1ccc(S(=O)(=O)N2CCC(C(=O)OC(C)C(=O)NC3CCCCC3C)CC2)cc1C (centres unmarked)	-25.4%
Cc1cccc(NC(=O)CSCC(=O)N=c2sccn2C)c1	-20.2%
CC1CCC2(CC1)NC(=O)N(CC(=O)N1CCN(C(=O)c3cccs3)CC1)C2=O (centres unmarked)	-9.44%
CCOC(=O)N1CCN(C(=O)COc2ccc3c(c2)C(=O)CC2(CCN(C(C)=O)CC2)O3)CC1	-2.13%
O=C(CC(c1ccccc1)c1ccccc1)N1CCN(c2ccccn2)CC1	-53.4%
O=C(Nc1cccc(S(=O)(=O)N2CCOCC2)c1)c1ccc2ccccc2n1	-1.59%
Cc1ccc(/C=N/N2CCN(c3ccccn3)CC2)cc1	2.68%
CN(C)C(=O)N1CCC(C(=O)NCc2ccc3c(c2)OCO3)CC1	5.54%
Cc1cccc(-c2nc3ccccc3c(=O)n2NC(=O)c2ccc([N+](=O)[O-])c(C)c2)c1	14.5%
O=C(COc1ccccc1)NCC(=O)N/N=C/c1ccc(Br)cc1	-14.6%
S=C(NCCCc1ccccc1)Nc1ccccc1Cl	2.38%
O=C(NCCc1ccccn1)c1cc(-c2ccccc2Cl)nc2ccccc12	-2.8%

From article PMC4336329 (PLoS ONE, 2015)
